Experimental data taken from PubChem BioAssay (Tox21).
Activity calls are given as the source filed them. A call without a number means that no potency is given here. Calls follow the shape of the dose curve; as a rule, active = well fitted curve in the direction sought with a large enough effect in the repeat runs; inconclusive = weak or mixed curves; inactive = flat fitted curve, though single readings scatter.

Assay: qHTS assay to test for compound auto fluorescence at 590 nm (red) in HEK293 cells (AID 720679)
Conditions: red autofluorescence 540/590 nm; series mostly up to 91.3 µM
Text: National Center for Advancing Translational Sciences [NCATS]
NIH Chemical Genomics Center [NCGC]
U.S. Environmental Protection Agency [EPA]
National Institutes of Environmental Health Sciences [NIEHS]
National Toxicology Program [NTP]
U.S. Food and Drug Administration [FDA]
Compound auto fluorescence often interferes with screening of the compound library against various biological targets and signaling pathways. Some of these compounds may have fluorophoric properties. Such properties may interfere with the assay outputs resulting in false positives and/or negatives. To decrease such complications and ensure the compound activities are relevant in terms of biological response, the Tox21 10K compound library was screened for auto fluorescence.
From the fluorophores used as reporter signals in our screening assays, the auto fluorescence equivalencies of compounds against three fluorophores have been evaluated: Triamterene, Fluorescein and Rose Bengal sodium for blue, green and red fluorescence, respectively. The fluorescence intensities were measured using Excitation/Emission wavelengths at 405/460nm, 485/535nm and 540/590nm for blue, green and red labels, respectively. This assay includes the red fluorescence data.
Tox21 Assay Protocol Summary:
2,000 HEK293 cells in 5 uL of culture medium containing 10% dialyzed FBS per well were dispensed into black wall/clear bottom 1536-well plates using a Multidrop Combi Dispenser (Thermo Scientific). The assay plates were incubated for 4-5 hr at 37C to allow cell attachment to the well bottom, followed by the transfer of 23 nL compound or DMSO vehicle by a pintool work station (Kalypsys, San Diego, CA). After the assay plates were incubated overnight at 37C and 5% CO2, fluorescence intensities in the assay plates were measured by an Envision (PerkinElmer, Shelton, CT) plate reader using three labels for measuring blue, green and red fluorescence at […] 460, 535 and 590nm respectively.

Row | Structure (SMILES) | Potency
1 | c1ccc2ncccc2c1 | inactive
2 | CN(Cc1cnc2nc(N)nc(N)c2n1)c1ccc(C(=O)N[C@@H](CCC(=O)O)C(=O)O)cc1 | inactive
3 | CC(C)(C)c1cccc(C(C)(C)C)c1O | inactive
4 | CN(C)CCCN1c2ccccc2Sc2ccc(Cl)cc21 | inactive
5 | CCCCCCCCCCCCCO | inactive
6 | CC(=O)[C@H]1CC[C@H]2[C@@H]3CC=C4C[C@@H](O)CC[C@]4(C)[C@H]3CC[C@]12C | inactive
7 | CNC[C@H](O)c1ccc(O)c(O)c1 | inactive
8 | Nc1ccc(N)c(Cl)c1 | inactive
9 | Nc1ccc(O)c(N)c1 | inactive
10 | C[N+](C)(C)CCO | inactive
11 | O=C(O)CCCC(=O)O | inactive
12 | CCCN1C=CN(C)C1 | inactive
13 | c1ccc2cc3ccccc3cc2c1 | inactive
14 | O=C1CCc2ccccc2O1 | inactive
15 | COc1ccc(C(=O)c2ccccc2O)c(O)c1 | inactive
16 | C1COCCN1 | inactive
17 | CC1=CC(C)(C)Nc2ccccc21 | inactive
18 | COCCOCCOCCO | inactive
19 | CN1CCOCC1 | inactive
20 | CCOC(=O)C(C)Oc1ccc(Oc2cnc3cc(Cl)ccc3n2)cc1 (stereo not given) | inactive

Row | Structure (SMILES) | Potency
21 | Oc1c(Cl)ccc(Cl)c1Cl | inactive
22 | COC(=O)C(C)Oc1ccc(Oc2ncc(C(F)(F)F)cc2Cl)cc1 (stereo not given) | inactive
23 | CCC(Cc1c(I)cc(I)c(N)c1I)C(=O)O (stereo not given) | inactive
24 | CC1(C)O[C@@H]2C[C@H]3[C@@H]4C[C@H](F)C5=CC(=O)C=C[C@]5(C)[C@@]4(F)[C@@H](O)C[C@]3(C)[C@]2(C(=O)CO)O1 | inactive
25 | NC[C@H](O)c1ccc(O)c(O)c1 | inactive
26 | C=CC(C)(O)CCC=C(C)C (stereo not given) | inactive
27 | CC1(C)OC(=O)NC1=O | inactive
28 | Cc1cccc(Nc2ccccc2C(=O)O)c1C | inactive
29 | COC(=O)c1ccc(C)cc1 | inactive
30 | C[C@]12CC[C@@H]3c4ccc(O)cc4CC[C@H]3[C@@H]1CC[C@H]2O | inactive
31 | Cc1ccc(C(C)(C)C)c(O)c1 | inactive
32 | Cc1ccc(C(C)(C)C)cc1 | inactive
33 | NCCOCCO | inactive
34 | Oc1ccc(C(c2ccc(O)cc2)C(Cl)(Cl)Cl)cc1 | inactive
35 | Nc1cc([N+](=O)[O-])ccc1C(=O)O | inactive
36 | CCO[Si](CCCNC(N)=O)(OCC)OCC | inactive
37 | CCCCCCC(C)O (stereo not given) | inactive
38 | CCCCCCCCCCCCO | inactive
39 | CC(=O)Oc1ccc(C(c2ccc(OC(C)=O)cc2)c2ccccn2)cc1 | inactive
40 | Nc1ccc2c(O)cc(S(=O)(=O)O)cc2c1 | inactive
